The list is not random: actives were taken first. Their share in the collection is about 19%.
uPA surface inh = cell surface uPA generation inhibition; cell surface uPA generation assay, qHTS; hit rate 0.31% among 330,000; Potency, µM (highest dose often 38.3 µM), inactives show top-dose activity change, negative = inhibition, hits mostly inhibitors; active = well fitted inhibition curve with a large enough effect; inconclusive = small, poorly fitted or top-dose-only effect; inactive = no such curve, though single readings can be large or run the other way; tested in mouse RAW 264.7 cells; also: potency is read from the fitted curve at half-maximal effect; nearly all actives have a fitted effect of over 55% in size
TDP1 cell noCPT = qHTS for Inhibitors of human tyrosyl-DNA phosphodiesterase 1 (TDP1): qHTS in cells in absence of CPT. DT40 Tdp1-/- hTDP1 cells, no CPT, ATP luminescence, 48 h. Potency, µM (titrated, usually from 46.2 µM), inactives show at the top dose activity change, negative = growth inhibition, most hits filed as inhibitors. hit rate 15% among 420,000. AID 686978, 2013; also: potency is read from the fitted curve at half-maximal effect; nearly all actives have a fitted effect of over 55% in size
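Chicken DT40 Tdp1-/- cells stably complemented with human TDP1 were seeded at 400 cells/well with DMSO in place of 20 nM camptothecin. After compound pinning, cells grew at least 48 hr at 37 °C; viability read by CellTiter-Glo luminescence.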
HT1080NT lethal = kills 2HG-producing HT-1080-NT fibrosarcoma cells | AID 686970 | HT-1080-NT fibrosarcoma viability, CellTiter-Glo ATP luminescence, 48 h | Potency, µM (series often up to 46.1 µM), inactives show at the top dose activity, negative = less viability, most hits filed as cytotoxic | hit rate 1.6% among 360,000;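 also: NT is the 2HG producing partner of a matched IDH1 knockdown line; potency is read from the fitted curve at half-maximal effect; 0% = DMSO-treated cells and -100% = media-only wells without cells; nearly all actives have a fitted effect of over 55% in size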
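Luminescent CellTiter-Glo readout after 48 hours of compound exposure at 37 degrees C defined viability of HT-1080-NT cells. Activity was normalized to DMSO wells and cell-free media wells; concentration-response curves were fitted and assigned curve classes.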
TDP1 cell CPT = growth inhibition of DT40 Tdp1-/-;hTDP1 cells with camptothecin (screen for TDP1 inhibitors); chicken DT40 Tdp1-/-;hTDP1 cells + 20 nM CPT, ATP luminescence, 48 h; hit rate 12% among 420,000; Potency, µM (titrated, usually from 46.2 µM), for inactives: at the highest dose activity change, negative = growth inhibition, usual class: inhibitors; also: potency is read from the fitted curve at half-maximal effect; nearly all actives have a fitted effect of over 55% in size
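Chicken DT40 Tdp1-/- cells complemented with human TDP1, 400 cells/well, exposed to compounds plus 20 nM camptothecin for at least 48 h at 37 C; viability read as ATP content by CellTiter-Glo luminescence.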
HT1080 IDH1KD tx = kills HT-1080 cells with IDH1 knockdown; HT-1080 IDH1 knockdown viability, ATP luminescence, 48 h; Potency, µM (series often up to 46.1 µM), inactives show top-dose activity, negative = toxicity, hits mostly cytotoxic; hit rate 2% among 360,000; AID 686971;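 also: potency is read from the fitted curve at half-maximal effect; 0% = DMSO wells and -100% = cell-free medium wells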
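HT-1080-IDH1KD cells (IDH1 knocked down), 750/well in RPMI with 5% FBS, treated with compound 48 h at 37 degrees C. Viability by CellTiter-Glo luminescence, normalised to DMSO and no-cell wells; concentration-response curves classed.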
IL-1B inflam inh = inflammasome signaling inhibition, IL-1 beta readout | activity change, % at 57.5 µM | THP-1 LPS/ATP IL-1B secretion, AlphaLISA, 16 h; active compounds read low | hit rate 4.7% among 360,000; in the data active = activity change below about -50%; inconclusive = mostly about -30% to -49%
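THP-1 cells pretreated 1 hr with compounds (up to 57.5 uM final), then stimulated with LPS (250 ng/mL final) plus ATP (1.25 mM final); secreted IL-1B measured by AlphaLISA after 16 hr, decreased signal indicating inhibition.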
* hit, by the source's call; ? = inconclusive; / = no result shown; [ ] = dose if it differs, or a comment. Unless noted, calls follow the shape of the dose curve; as a rule, active = well fitted curve in the direction sought with a large enough effect; inconclusive = small, poorly fitted or top-dose-only effect, or another doubt; inactive = no such curve, though single readings can be large; an effect the other way counts as inactive or inconclusive. Unless noted, % is scaled to controls: 0 for no effect and ±100 for the full control effect.

SMILES | uPA surface inh | TDP1 cell noCPT | HT1080NT lethal | TDP1 cell CPT | HT1080 IDH1KD tx | IL-1B inflam inh
Cn1c(/C=C/c2ccc(Br)cc2)c([N+](=O)[O-])c(=O)n(C)c1=O | -20% | 12µM* | ? | 8.2µM* | 13µM* | -103*
Cc1nc(SCC(=O)NC2(C#N)CCCC2)n(CC(C)C)c1C | -1% | ? | 12% | -22% | 13% | -4
COc1cc(-c2noc(CSc3nc(-c4ccccc4)cc(=O)[nH]3)n2)cc(OC)c1OC | / | -22% | / | -8% | / | /
Cc1ccc(CNS(=O)(=O)c2ccc3[nH]c4c(c3c2)CCCCC4)cc1 | / | 15µM* | / | ? | / | /
O=C(c1ccc(=O)[nH]n1)N1CCc2ccccc2C1 | 12% | 1% | 5% | -3% | 11% | 15
CC(NCCN(C)C)C1CCC2C3CCc4cc(O)ccc4C3CCC12C (centres undefined) | -12% | 1.6µM* | ? | ? | ? | -102*
COCCCn1cnc2c(c1=O)c1nc3ccccc3nc1n2CCc1ccccc1 | -3% | 18µM* | 5% | ? | 16% | ?
CN(C)c1cccc2c1c(NC(=O)Nc1ccc(Cl)cc1Cl)nn2C | 14% | -26% | 5% | -21% | 0% | -25
COc1cc(O)c(CCC(=O)c2ccc(OC)c(OC)c2)c(OC)c1 | -3% | ? | 5% | 21µM* | -14% | -24
CCC1(C)Cc2ccccc2-c2nc3n(c(=O)c21)CCS3 (centres undefined) | -21% | 8.2µM* | 2% | ? | 4% | -12
CN[C@@H](C)C(=O)NC[C@H]1O[C@@H](n2cnc3c(N)ncnc32)[C@H](O)[C@@H]1O | 15% | 2% | 7% | 13% | 5% | 27
Fc1ccc(-c2nc3c4ccccc4ccn3c2CC2CCCCC2)cc1 | / | 21µM* | 6% | 15µM* | 1% | 30
CCN1CCN(c2ccc(S(=O)(=O)N3CCOCC3)cc2NC(=O)c2sccc2C)CC1 | 0% | -3% | -8% | -7% | 0% | -20
CC1(C(=O)Nc2ccc3c(c2)OCCO3)CCN1C(=O)c1ccco1 (centres undefined) | / | -11% | ? | -42% | 19% | 31
COc1ccccc1NC(=O)Nc1nn(C)c2cccc(N(C)C)c12 | 10% | 16µM* | -15% | 15µM* | -14% | ?
COc1ccccc1NC1=C(N2CCCCC2)C(=O)c2ccccc2C1=O | -10% | 1.8µM* | 4.6µM* | 2.1µM* | ? | ?
CC(=O)N1N=C2/C(=C/c3ccccc3)CCCC2C1c1ccccc1 (centres undefined) | -5% | ? | ? | ? | ? | -5
C1=C[C@H]2CCCN3CC[C@@H]([C@@H]2[C@]32CO2)[C@H]1CCOCc1ccccc1 | / | ? | -13% | ? | -27% | -15
CCOc1ccc(Oc2ccc(NS(=O)(=O)c3cc(C(=O)O)ccc3Cl)cc2)cc1 | -3% | 20% | -14% | -7% | -14% | 45
Cc1ccc(C2c3[nH]c4ccccc4c3CCN2C(=O)CCc2ccccc2)cc1 (centres undefined) | / | 21µM* | / | ? | / | /
CCCN1C(=O)C(=O)c2cc(C)ccc21 | 3.2µM* | 3.3µM* | ? | 2.1µM* | ? | 49
Cc1ccccc1Nc1nc(NCc2ccco2)c2ccccc2n1 | ? | 3.7µM* | ? | 5.8µM* | 15µM* | -102*
COC(=O)c1ccc(COC(=O)c2ccc(C)c(S(=O)(=O)N3CCCCC3)c2)cc1 | -2% | ? | -3% | 29µM* | -3% | 33
CN(C[C@H](Cc1ccccc1)N(C[C@H](Cc1ccccc1)N(CCc1cc(C(F)(F)F)cc(C(F)(F)F)c1)N=O)N=O)N=O | 10% | 21µM* | 11% | ? | 10% | -8
COc1ccc2nc(N3CCCC(C(=O)NCCc4ccc(OC)c(OC)c4)C3)sc2c1 (centres undefined) | -4% | 13µM* | -23% | ? | 11% | -1
SMILES | uPA surface inh | TDP1 cell noCPT | HT1080NT lethal | TDP1 cell CPT | HT1080 IDH1KD tx | IL-1B inflam inh
CCCn1c(-c2cccc([N+](=O)[O-])c2)nc2c1c(=O)[nH]c(=O)n2Cc1ccccc1 | -5% | 16µM* | -9% | 21µM* | -5% | -5
CCN(CC)C(=O)c1nc(-c2cccc3ccccc23)no1 | / | 16µM* | 0% | ? | -6% | -1
Cc1cc(=O)oc2cc(OCC(=O)Nc3c(Cl)cccc3C(F)(F)F)ccc12 | 2% | 13µM* | -23% | ? | -23% | -11
C[C@H](CO)N1C[C@H](C)[C@@H](CN(C)S(C)(=O)=O)Oc2ccc(NS(=O)(=O)c3ccccc3)cc2C1=O | -46% | -6% | 8% | 12% | -6% | -13
O=C1C=C(NCc2ccccc2)c2ccccc2C1=O | -2% | 15µM* | 3.7µM* | 5.8µM* | 4.6µM* | -101*
Cc1nc2ccccn2c1C(=O)N/N=C/c1ccccc1[N+](=O)[O-] | 3% | -1% | -8% | -15% | 9% | 17
COc1ccc(N2CC(C(=O)OC(C)C(=O)c3ccccc3)CC2=O)cc1 (centres undefined) | 0% | 11% | -1% | 5% | 2% | 10
COc1cc(/C=N/NC(=O)c2cc(-c3cccn3C)n[nH]2)cc(OC)c1OC | / | 21µM* | 2% | 21µM* | -7% | -85*
N#CN1C2CCC1CC(O)(c1ccccc1)C2 (centres undefined) | / | -7% | ? | -1% | 11% | 13
COC(=O)c1c(NC(=O)C2c3ccccc3Oc3ccccc32)sc(C)c1C | 0% | ? | 1% | 23µM* | -7%[9.24 µM] | -1
C[C@H](CO)N1C[C@H](C)[C@@H](CN(C)S(=O)(=O)c2ccc(-n3cccn3)cc2)OCc2cn(nn2)CCCC1=O | / | -11% | -1% | -7% | -5% | -6
Cc1cccc(NC(=O)CN(C)C(=O)c2ccc(N3CCCCCC3)c([N+](=O)[O-])c2)c1C | -12% | 18µM* | -29% | 23µM* | -13% | -26
CCOC(=O)C1=CCC(c2ccccc2)N(S(=O)(=O)c2ccccc2)C1 (centres undefined) | / | 18µM* | -16% | 23µM* | -18% | -1
CC(=O)N(Cc1cccnc1)c1nc2ccc(F)cc2s1 | / | -7% | / | -9% | / | /
COc1ccccc1NC(=O)CSc1nc(O)c(C/C=C/c2ccccc2)c(=O)[nH]1 | / | -18% | / | -6% | / | /
COc1ccc(N2CCN(C(=O)c3cccnc3)CC2)c([N+](=O)[O-])c1 | 2% | -9% | 0% | 24% | -1% | 25
CN(C)c1ncc2nc(-c3cn(C)c4ccccc34)c(=O)n(C[C@H]3CCCO3)c2n1 | / | 17% | / | 4% | / | /
CC(C)C(NC(=O)c1ccc(C(C)(C)C)cc1)C(=O)NCCc1ccccn1 (centres undefined) | 0% | 21µM* | 8% | ? | 8% | 29

Screens deposited in PubChem by National Center for Advancing Translational Sciences (NCATS).
